# In PubChem BioAssay AID430 (Sanford-Burnham Center for Chemical Genomics, 2006):
# The campaign covered roughly 63,000 compounds. About 1,100 (1.7%) were called active. This excerpt belongs to a sample that is enriched for actives. Results with a measured potency or affinity are listed apart. Unmarked numbers belong to inactive results. No stated cut-off is given here; in the data, active means cytotoxicity above about 50%; inactive means the rest.
# Assay: cytotoxicity in HPDE-C7 cells, cell-based, fluorescence, HTS (AID 430);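 further: cells exposed to compound for 48 hours before viability readout; 0% = vehicle and 100% = reference cytotoxic drug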
# Settings: HPDE-C7 pancreatic duct cells viability, at 10 µM, active compounds read high
row,SMILES,cytotoxicity
1,O=C(O)c1ccc(Cl)c(S(=O)(=O)NCc2ccco2)c1,-12.1%
2,COc1ccc(CNc2nc3nc(C)cc(C)n3n2)cc1OC,2.5%
3,O=C(Nc1ccccn1)c1ccc2ccccc2n1,-1.6%
4,CCCn1c(CN(Cc2ccccc2)Cc2ccccc2)nc2c1c(=O)n(C)c(=O)n2C,-14.9%
5,CCCCOC(=O)c1[nH]c2c(c1C)C(=O)CC(c1cc(OC)c(OC)c(OC)c1)C2 (stereo unspecified),-7.3%
6,c1nc(N2CCN(Cc3ccc4c(c3)OCO4)CC2)c2[nH]cnc2n1,-4%
7,O=C(NCC(=O)N(Cc1ccc(F)cc1)C(C(=O)NC1CCCC1)c1ccco1)c1ccco1 (stereo unspecified),-8.4%
8,Cc1cccc(NC(=O)N2CCC(NC(=O)c3ccccc3C)CC2)c1,2.1%
9,CCCSc1ccc2nc(NC(=O)OC)[nH]c2c1,67.1% (active)
10,COc1ccccc1N1CCN(C(=O)N2CCOCC2)CC1,-6.9%
11,COc1ccc(CN2CCN(S(=O)(=O)c3ccccc3)CC2)c(OC)c1,-0.4%
12,CC(C(=O)Nc1sccc1C(N)=O)N1C(=O)C2CC=CCC2C1=O (stereo unspecified),-1.9%
13,CCC(=NCCc1ccccc1)C1=C(O)CCC1=O,9.7%
14,NC(=O)CSc1nnc2sc3ccccc3n12,3.6%
15,O=C(Nc1nnc(C2CC2)o1)c1ccc(S(=O)(=O)N2CCCc3ccccc32)cc1,73.6% (active)
16,CC(=O)N1CCN(C(=O)COc2ccc(Br)cc2)CC1,4.1%
17,N#Cc1cc2c(nc1SCC(=O)NCc1ccc3c(c1)OCO3)CCCCC2,-27.8%
18,O=C(NC1CCCCC1)C(c1ccccc1F)N(Cc1ccco1)C(=O)Cn1nnc2ccccc21 (stereo unspecified),63.4% (active)
19,Cc1ccc(-c2noc(CCC(=O)NCCCN3CCN(c4cccc(Cl)c4)CC3)n2)cc1,-6.5%
20,CCc1nc2c(n1O)CCc1nonc1-2,3.5%
21,O=C(CSc1nnc(C23CC4CC(CC(C4)C2)C3)o1)Nc1ccc(N2CCOCC2)c(Cl)c1,-10%
22,Cc1ccccc1-c1cc(-c2ccccc2O)n[nH]1,25.4%

row,SMILES,cytotoxicity
1,O=C(CSc1nnc(SCc2ccc(Cl)cc2)s1)N1CCN(C(=O)c2ccco2)CC1,-25.8%
2,CCCC(=O)Nc1nnc(-c2ccc(Cl)s2)o1,1.2%
3,c1csc(CSc2nc3ccccc3s2)c1,-16.5%
4,O=C1CCCC2=C1C(c1cccs1)n1nc(SCc3ccccc3F)nc1N2 (stereo unspecified),-11.2%
5,COc1cc2c(cc1OC)C(/C(C#N)=N\O)=NC(C)(C)C2,13%
6,COc1ccccc1NC(=O)C1=C(C)NC(SCC(=O)c2ccccc2)=C(C#N)C1c1ccco1 (stereo unspecified),33.9%
7,CC(C)(C)c1ccccc1NC(=O)c1ccco1,15%
8,COc1ccc(C(=O)c2sc(NC(C)C)nc2N)cc1OC,-6.1%
9,CCOC(=O)c1c(NC(C)=O)sc2c(O)c(CN3CCN(CC)CC3)ccc12,68% (active)
10,Cc1nc(C)c(-c2csc(NCc3ccco3)n2)s1,-21.6%
11,O=C(Oc1cc2oc(=O)c3c(c2cc1Cl)CCCC3)c1ccco1,-3.8%
12,COc1ccccc1NS(=O)(=O)c1ccc(NC(C)=O)cc1,-0.5%
13,COc1ccc(OC)c(C2C(C#N)=C(N)Oc3cc(N)ccc32)c1 (stereo unspecified),-0.7%
14,COc1ccccc1-c1cc(C(=O)Nc2cccnc2)no1,79.8% (active)
15,Cc1cc(C)n(-c2c(F)c(F)c(CN3CCOCC3)c(F)c2F)n1,-4.7%
16,CC(C)CCNC(=O)CN(CCN1CCOCC1)C(=O)Cn1nnc(-c2ccc(F)cc2)n1,4.5%
17,c1ccc2c(c1)oc1c(NCc3ccc4c(c3)OCO4)ncnc12,-2.2%
18,N#Cc1ccc(NC(=O)Nc2ccc(Cl)cc2)cc1,57.7% (active)
19,CCOC(=O)c1c(NC(=O)CSc2n[nH]c(N)n2)sc(CC)c1C,-3.3%
20,O=C(c1cccc(OC(F)F)c1)N1CCN(c2ncccn2)CC1,-14.1%
21,O=C(CCc1nc2ccccc2c(=O)[nH]1)OCc1nnc(-c2ccccc2)o1,8.5%
22,Cc1cc(C)cc(N2C(=O)C3C4C=CC(C4)C3C2=O)c1 (stereo unspecified),-5.5%

row,SMILES,cytotoxicity
1,CC(=O)Nc1ccc(S(=O)(=O)N2CCSC2c2ccc(C)cc2)cc1 (stereo unspecified),0.6%
2,COc1cccc(C2=NOC(C(=O)NC(C)(C)C)C2)c1 (stereo unspecified),-11.2%
3,CCCOc1c(OC)cccc1C1CC(=O)Nc2cc3c(cc21)OCCO3 (stereo unspecified),70.1% (active)
4,C/C=C/COc1nc2c(c(=O)n(C)c(=O)n2C)n1C,-4%
5,CCCC(=O)N1CCN(c2ccc(NC(=O)c3cc4ccccc4o3)cc2)CC1,-13.7%
6,Cc1cccc(C)c1NC(=O)N1CCC(n2cnc3ccccc32)CC1,-24.3%
7,COCCCNC(=O)CCCn1c(=O)[nH]c2ccccc2c1=O,-15.8%
8,Cn1cccc1C(=O)OCc1cc(Cl)cc2c1OCOC2,1.1%
9,Cc1cc(C2N=C(N)Nc3nc4ccccc4n32)c(C)n1-c1ccccc1Cl (stereo unspecified),2.7%
10,Cc1cccc(N2CCN(CCNC(=O)c3cc4c(s3)CS(=O)(=O)C4)CC2)c1C,-3.7%
11,CCOc1ccc(N2C(=O)C3CCCN3C2=O)cc1 (stereo unspecified),3.6%
12,CCOC(=O)CSc1nc(N)c(C#N)c(-c2ccc(OC)cc2)c1C#N,-6.1%
13,Cc1ccc(S(=O)(=O)NCC(C)NS(=O)(=O)c2ccc(C)cc2)cc1 (stereo unspecified),-44.3%
14,O=S(=O)(c1cccc2cccnc12)N1CCc2ccccc21,-5.3%
15,COc1ccc(Cl)cc1S(=O)(=O)N1CCN(C(=O)c2cc(OC)c(OC)c(OC)c2)CC1,-17%
16,CCC(=O)N1CCc2cc(Br)cc(S(=O)(=O)N3CCCCCC3)c21,-12.2%
17,CCOc1ccccc1NC(=O)Cn1nnc(C(=O)NCc2ccco2)c1N,63% (active)
18,CC(=O)c1c(C)[nH]c(C(=O)OCC(=O)Nc2cc(C)on2)c1C,7.8%
19,OC(COc1c(Cl)cc(Cl)cc1Cl)CN1CCCCC1 (stereo unspecified),7.4%
20,COc1ccc(-n2c(Cc3cccn3C)nnc2SCC(=O)NCC2CCCO2)cc1 (stereo unspecified),-8.1%
21,CCCCCc1cc(O)c2c(C)cc(=O)oc2c1,50.3% (active)
22,COc1ccc(OC)c(NC(=O)C2=C(C)Nc3ncnn3C2c2cccs2)c1 (stereo unspecified),4.9%
